High-throughput results from PubChem.
ERa SRC1 pot: ER-alpha (human) coactivator binding potentiation | P03372 | TR-FRET ERalpha-LBD/SRC-Cy5 coactivator binding, 2 h; 100 = basal binding, no effect | coactivator binding (% of control), % at 25.6 µM | 86,000 tested, 1.3% active | AID 639; in the data active = activity above about 200%;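 also: binding measured in presence of low estradiol as agonist stimulus; 0% = peptide alone without receptor and 100% = receptor with peptide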
Calb biofilm kill: kills Candida albicans biofilms; C. albicans biofilm + clotrimazole, Alamar Blue; inhibition, % at 6 µM; 85,000 tested, 0.14% active;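 active = inhibition above 20%; inactive = inhibition below 20%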;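 also: preformed 24 hr biofilms exposed to compound for 48 hr; 0% = biofilm without compound and 100% = blank killed by clotrimazole plus chlorhexidine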
ERa SRC1 inh: ER-alpha (human) coactivator binding inhibition; P03372; TR-FRET ER-alpha LBD / SRC-1 peptide, estradiol-bound; inhibition, % at 25.6 µM; 86,000 tested, 1.7% active; in the data active = inhibition above about 50%;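 also: 0% = receptor plus peptide control and 100% = peptide only without receptor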
Smad3 FoxH1 inh: inhibitors of human Smad3 transcription factor binding. P84022. TR-FRET Smad3/Dy647-FoxH1 peptide binding, europium anti-His. 88,000 tested, 0.29% active. inhibition, % at 25 µM. AID 630;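 active = compounds that reduce the energy-transfer binding signal between the protein and its labelled peptide by more than half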;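 also: 0% = Smad3 plus labelled peptide maximal FRET and 100% = peptide-only background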
HePTP inhibitor: inhibitors of human HePTP phosphatase. P35236. recombinant HePTP phosphatase activity, OD absorbance. inhibition, % at 20 µM. 110,000 tested, 0.64% active. AID 521; in the data active = inhibition above about 50%;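 also: plate controls were vehicle for no effect and reference inhibitor for full effect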
Target sequence (P35236 whole entry, looked up): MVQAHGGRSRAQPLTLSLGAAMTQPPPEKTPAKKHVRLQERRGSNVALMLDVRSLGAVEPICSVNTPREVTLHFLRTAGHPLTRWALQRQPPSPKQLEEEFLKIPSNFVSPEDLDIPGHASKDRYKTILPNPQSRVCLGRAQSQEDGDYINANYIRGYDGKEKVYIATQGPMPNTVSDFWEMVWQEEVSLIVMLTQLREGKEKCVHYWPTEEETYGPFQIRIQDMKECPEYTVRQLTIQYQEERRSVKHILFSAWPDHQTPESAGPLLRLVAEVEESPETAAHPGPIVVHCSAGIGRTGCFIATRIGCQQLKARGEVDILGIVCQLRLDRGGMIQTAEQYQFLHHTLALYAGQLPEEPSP
ERb coact inh: ER-beta (human) coactivator binding inhibition; TR-FRET ER-beta LBD / SRC1-Cy5 peptide binding; receptor agonist-loaded with 1 µM estradiol; inhibition, % at 25.6 µM; 86,000 tested, 1.3% active;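 active = compounds whose percent inhibition of the receptor-coactivator binding signal exceeds about 50% in the single-dose screen, limit read from the data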;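 also: 0% = receptor plus peptide wells without compound and 100% = peptide-only wells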
Starred values were filed as active, the others as inactive; . = not tested or not shown; + = active, no number; [ ] = remark or other dose. A selection: hits, their analogues and other compounds. The true share with any hit is near 2.9%.

SMILES	ERa SRC1 pot	Calb biofilm kill	ERa SRC1 inh	Smad3 FoxH1 inh	HePTP inhibitor	ERb coact inh
O=c1cc(CNC2CCCCC2)c2ccccc2[nH]1	139	8	-7	-2	-6	46
Cc1cc(Cl)cc(C)c1OCCCCN1CCOCC1	115	6	67*	9	9	1
Cc1ccc(C(=O)CSc2nnnn2-c2ccccc2)c(C)c1	.	.	.	.	10	.
CCOc1cc(/C=C2\N=C(c3ccccc3)OC2=O)ccc1OCc1c(C)no[n+]1[O-]	.	.	.	.	66*	.
COCCCNc1nc2c([nH]1)c(=O)[nH]c(=O)n2C	159	2	-8	1	7	52*
Cc1nnc(NC(=O)c2ccc(-c3cccc(C(F)(F)F)c3)o2)s1	288*	7	44	-1	2	46
CC(C)CNC(=O)COC(=O)c1cncc(Br)c1	95	5	-8	-16	.	-1
COc1ccc(CNC(=O)COC(=O)c2cc(-c3cccs3)nc3ccccc23)cc1OC	72	-4	37	-2	.	6
CCSc1nnc(NC(=O)c2ccc(Br)s2)s1	396*[fluorescence artefact?]	5	8	19	10	28
CCCCCn1c(/N=C/c2c(O)ccc3oc4c(c23)CCCC4)nc2ccccc21	.	.	.	.	12	.
Cc1cccc(NC(=O)c2c(O)c3cccc4c3n(c2=O)CC4)c1	217*[fluorescence artefact?]	11	34	26	.	28
C=CCOC(=O)c1[nH]c2c(c1C)C(=O)CC(c1ccco1)C2 (stereo not drawn)	135	11	38	-1	0	43
CC1(C)CC(=O)c2sc(N3CCCCC3)nc2C1	117	-6	-5	6	5	-6
NC(=O)/C(=N\OC(=O)c1ccco1)c1nc(-c2ccc(Br)cc2)cs1	86	12	66*[fluorescence artefact?]	-2	.	47
O=C(CSc1nnc(SCC(=O)c2ccco2)s1)c1ccco1	67	9	60*	-1	.	53*
COc1ccc(-c2nnc3sc(-c4ccccn4)nn23)cc1	104	8	3	2	2	10
N#Cc1c(SCC(N)=O)nc2c(c1-c1ccc(OCc3ccccc3)cc1)CCCC2	+[fluorescence artefact?]	3	-13	-124	.	-7
Oc1cc(CN2COc3ccccc32)c(O)cc1CNC1CCCCC1	.	.	.	74*	.	.
COC(=O)Nc1sccc1C(=O)Nc1sccc1C(=O)OC	201*	-1	12	6	-1	6
CCCCNC(=O)CC1SC(=NCC)N(CC)C1=O (stereo not drawn)	116	1	5	11	.	-37
CCOC(=O)c1ccc2nc(NC(=O)c3cccs3)sc2c1	106	2	78*[fluorescence artefact?]	4	2	54*[fluorescence artefact?]
CN(CC(=O)NC(=O)NCc1ccco1)Cc1nc2ccccc2c(=O)[nH]1	71	0	61*	13	41	43
CCOC(=O)COc1ccc(C2NC(=S)NC(C)=C2C(=O)OC)cc1OC (stereo not drawn)	.	.	.	.	0	.
Cc1ccc(C(=O)NCC(=O)OCC(=O)c2c(N)n(C)c(=O)n(C)c2=O)s1	64	3	53*	4	9	50*
COc1ccc(-c2noc(C34CC5CC(CC(C5)C3)C4)n2)cc1	.	.	.	.	-4	.
SMILES	ERa SRC1 pot	Calb biofilm kill	ERa SRC1 inh	Smad3 FoxH1 inh	HePTP inhibitor	ERb coact inh
Cc1ccc(C)n1-c1sccc1C(=O)O	27	1	71*[fluorescence artefact?]	2	.	60*
Cc1cc(C)n2nc(C(=O)OCC(=O)c3cc(C)n(C)c3C)nc2n1	63	11	40	9	25	51*[fluorescence artefact?]
Cc1ccc(C(=O)CC(=O)c2ccc(Br)cc2)c(O)c1	.	.	.	.	6	.
Ic1ccc(-c2nc(-c3ccccn3)no2)cc1	.	.	.	.	4	.
CCc1cccc(NC(=O)Cn2cc3c(n2)CCCC3)c1	88	1	-4	15	18	-4
O=C(Nc1ccc2c(c1)nc1n2CCSC1)c1ccco1	123	1	80*	44	2	61*[fluorescence artefact?]
O=C(CSc1nnnn1-c1ccc2c(c1)OCCO2)OC1CCCCC1	212*	1	-8	9	8	-1
O=C(CSc1nc2c([nH]c3ccccc32)c(=O)n1-c1cccc(Cl)c1)N1CCOCC1	44	15	91*[fluorescence artefact?]	7	7	73*[fluorescence artefact?]
CCc1nc2ccccc2n1CC(O)COc1ccc(C(=O)O)cc1 (stereo not drawn)	.	.	.	.	3	.
Cc1ccc2cc(C#N)c(N3CCCN(S(=O)(=O)c4ccccc4)CC3)nc2c1	350*[fluorescence artefact?]	7	32	-6	-11	27
CCOC(=O)c1csc(NC(=O)c2ccc(OC)c(OC)c2)n1	279*[fluorescence artefact?]	9	-24	2	5	-3
O=C(NCSc1ccnc(SCNC(=O)c2ccccc2)n1)c1ccccc1	252*	9	-6	-5	.	10
O=C(O)c1nn2c(C(F)(F)F)c3c(nc2c1Cl)-c1ccccc1CC3	.	.	.	.	70*	.
CC(C)Oc1ccc(C(=O)Nc2nc3ccccc3s2)cc1	.	.	.	.	96*	.
Cc1ccc(-c2cc(C(=O)NC3=NCCS3)c3cc(Br)ccc3n2)o1	281*[fluorescence artefact?]	-6	52*[fluorescence artefact?]	-24	16	25
O=C1CCCC(O)=C1C=Nc1ccc(O)cc1	93	5	-25	-4	-10	-17
CN(C)c1ccc(-c2nn3c(-c4ccccc4Cl)nnc3s2)cc1	94	8	72*[fluorescence artefact?]	-1	.	44
O=C(Nc1ccc2oc(-c3ccncc3)nc2c1)c1ccncc1	.	.	.	.	3	.
O=C(Nc1nc2ccc3ccccc3c2s1)c1ccc(Cl)s1	.	.	.	.	104*	.
Cc1cc(NC(=O)CS(=O)(=O)c2cn(Cc3ccccc3Cl)c3ccccc23)no1	660*[fluorescence artefact?]	4	15	-6	6	14
O=C1CC(N2CCN(c3ccc([N+](=O)[O-])cc3)CC2)C(=O)N1c1ccc(F)cc1 (stereo not drawn)	.	.	.	.	-10	.
CCOC(=O)c1c(NC(=O)C2C3CCC(O3)C2C(=O)O)sc2c1CCC(CC)C2 (stereo not drawn)	.	.	.	.	103*	.
